From PubChem BioAssay AID1159580 (chemical genetic matrix, 2015)
About 2,000 (36%) of roughly 5,500 compounds were called active. Not shown: some 18% with an inconclusive outcome. No stated cut-off is given here; in the data, active means normalized growth mostly below about 0.91 (no sharp cut-off); inconclusive means no clear call, values can overlap the other calls; inactive means mostly above about 0.92. This is one part of the list.

Test: chemical genetic growth profiling, strain panel (AID 1159580);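 further: tested at 20 µM; growth read once vehicle control cultures reached saturation at 30 °C; 1 = growth at the plate median or of vehicle wells; lower values mean less growth of the strain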
Settings: S. cerevisiae deletion strains, growth OD

Measured: normalized growth

CNC(=O)Oc1ccccc1OC(C)C
inactive: locus YAL013W, strain DEP1, hits give low values 1.01 | locus YAL021C, strain ccr4, hits give low values 0.987 | locus YAL026C, strain drs2, hits give low values 0.99 | locus YAL030W, strain snc1, hits give low values 0.992 | locus YBL061C, strain skt5, hits give low values 0.987 | locus YBR009C, strain hhf1, hits give low values 0.99 | locus YBR021W, strain FUR4, hits give low values 1.02 | locus YBR023C, strain chs3, hits give low values 0.985 | locus YBR171W, strain sec66, hits give low values 0.97 | locus YBR229C, strain ROT2, hits give low values 1.02 | locus YBR231C, strain swc5, hits give low values 0.984 | locus YBR279W, strain paf1, hits give low values 0.989 | locus YCL011C, strain gbp2, hits give low values 0.994 | locus YCL016C, strain dcc1, hits give low values 0.99 | locus YCL029C, strain bik1, hits give low values 0.994 | locus YCL061C, strain MRC1, hits give low values 0.994 | locus YCL069W, strain vba3, hits give low values 0.989 | locus YCR088W, strain abp1, hits give low values 0.99 | locus YDL005C, strain med2, hits give low values 0.985 | locus YDL035C, strain GPR1, hits give low values 1.03 | locus YDL040C, strain nat1, hits give low values 0.979 | locus YDL074C, strain BRE1, hits give low values 1.08 | locus YDL101C, strain DUN1, hits give low values 1.02 | locus YDL134C, strain PPH21, hits give low values 1.02 | locus YDL185W, strain tfp1, hits give low values 0.979 | locus YDL192W, strain arf1, hits give low values 0.989 | locus YDR001C, strain nth1, hits give low values 0.993 | locus YDR069C, strain doa4, hits give low values 0.983 | locus YDR101C, strain arx1, hits give low values 0.983 | locus YDR137W, strain rgp1, hits give low values 1.05 | locus YDR150W, strain NUM1, hits give low values 1.02 | locus YDR159W, strain sac3, hits give low values 0.973 | locus YDR162C, strain NBP2, hits give low values 1.01 | locus YDR195W, strain ref2 0.915 | locus YDR297W, strain sur2, hits give low values 0.998 | locus YDR318W, strain mcm21, hits give low values 0.996 | locus YDR334W, strain swr1, hits give low values 0.982 | locus YDR335W, strain msn5, hits give low values 0.998 | locus YDR388W, hits give low values 0.986 | locus YDR392W, strain spt3, hits give low values 0.978 | locus YDR502C, strain sam2, hits give low values 1 | locus YEL003W, strain gim4, hits give low values 0.993 | locus YEL037C, strain rad23, hits give low values 0.989 | locus YEL061C, strain CIN8 (second series), hits give low values 0.983 | locus YEL061C, strain CIN8, hits give low values 1.01 | locus YER015W, strain faa2, hits give low values 0.991 | locus YER016W, strain bim1, hits give low values 0.991 | locus YER110C, hits give low values 0.994 | locus YER111C, strain swi4, hits give low values 0.984 | locus YER155C, strain BEM2 (second series), hits give low values 0.97 | locus YER155C, strain BEM2, hits give low values 1.02 | locus YER167W, strain BCK2, hits give low values 1 | locus YFR010W, strain ubp6, hits give low values 0.992 | locus YGL078C, strain dbp3, hits give low values 0.966 | locus YGL086W, strain mad1, hits give low values 0.994 | locus YGL167C, strain pmr1, hits give low values 0.987 | locus YGL173C, strain kem1, hits give low values 0.987 | locus YGL227W, strain vid30, hits give low values 0.982 | locus YGL240W, strain doc1, hits give low values 0.974 | locus YGL248W, strain PDE1, hits give low values 1.02 | locus YGL253W, strain hxk2, hits give low values 0.99 | locus YGR078C, strain PAC10, hits give low values 1.03 | locus YGR135W, strain pre9, hits give low values 0.993 | locus YGR229C, strain SMI1, hits give low values 1.03 | locus YGR252W, strain gcn5, hits give low values 0.991 | locus YHR013C, strain ard1, hits give low values 0.954 | locus YHR027C, strain rpn1, hits give low values 0.996 | locus YHR030C, strain SLT2, hits give low values 1.02 | locus YHR079C, strain IRE1 (second series), hits give low values 0.988 | locus YHR094C, strain hxt1, hits give low values 0.992 | locus YHR129C, strain ARP1, hits give low values 1.03 | locus YHR142W, strain chs7, hits give low values 1 | locus YHR200W, strain rpn10, hits give low values 0.986 | locus YIL066C, strain RNR3, hits give low values 1.02 | locus YIL073C, strain SPO22, hits give low values 0.999 | locus YIL125W, strain kgd1, hits give low values 0.984 | locus YIR030C, strain dcg1, hits give low values 0.986 | locus YJL092W, strain hpr5, hits give low values 0.998 | locus YJL095W, strain BCK1 (second series), hits give low values 0.986 | locus YJL095W, strain BCK1, hits give low values 1.02 | locus YJL115W, strain asf1, hits give low values 0.972 | locus YJL129C, strain trk1, hits give low values 0.986 | locus YJL134W, strain LCB3, hits give low values 1.02 | locus YJL154C, strain vps35, hits give low values 0.993 | locus YJL164C, strain tpk1, hits give low values 0.996 | locus YJL166W, strain qcr8, hits give low values 0.994 | locus YJL168C, strain set2, hits give low values 0.989 | locus YJL187C, strain SWE1 (second series), hits give low values 1.02 | locus YJL187C, strain SWE1, hits give low values 0.995
